Results filed as inconclusive are left out. Values without a mark were called inactive. The source made the active and inactive calls. Calls follow the shape of the dose curve; as a rule, active = well fitted curve in the direction sought with a large enough effect; inconclusive = small, poorly fitted or top-dose-only effect, or another doubt; inactive = no such curve, though single readings can be large; an effect the other way counts as inactive or inconclusive.

Experimental findings from PubChem BioAssay (NCATS) are described below.

The test system of one assay is W2. In words: qHTS profiling for inhibitors of Plasmodium falciparum proliferation (AID 504749). Also: nearly all actives have a fitted effect of over 60% in size. Also: potency is read from the fitted curve at half-maximal effect. As to conditions: P. falciparum in erythrocytes, SYBR Green DNA, 72 h; series mostly up to 28.7 µM. In short, it runs like this: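 Infected RBCs, 0.3% parasitemia/2.5% Hct final; cpd 72 h, 37 C, 5% CO2; lysis buffer with saponin/triton/SYBR Green I, o/n RT dark; FI 485/535; norm. to artemisinin (0.29 uM) and DMSO.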

For another assay, the system named is HEK293. In words: Cytotoxic Profiling of Annotated Libraries Using Quantitative High-Throughput Screening (AID 1296008). Also: nearly all actives have a fitted effect of over 60% in size. As to max response: % is scaled to controls: 0 for no effect and ±100 for the full control effect. As to conditions: Five cell lines viability, CellTiter-Glo ATP luminescence, 48-72 h; max response: active compounds read low. In outline:
(§1)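 Cytotoxicity was measured as CellTiter-Glo ATP luminescence, read after 10 min at room temperature. Compound treatment of the cells lasted 48 or 72 hr at 37 degrees Celsius in a qHTS format.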

The test system of assay [1] is HaCat. The description is as above. The settings on record: Five cell lines viability, CellTiter-Glo ATP luminescence, 48-72 h; max response: active compounds read low. In short, it runs like this: as §1
A further assay concerns KB-3-1. The description is as above. The settings on record: Five cell lines viability, CellTiter-Glo ATP luminescence, 48-72 h; max response: active compounds read low. In outline: as §1
Assay [2] has as its system NIH3T3. Described as above. As to conditions: Five cell lines viability, CellTiter-Glo ATP luminescence, 48-72 h; max response: active compounds read low. In short, it runs like this: as §1
Assay [3] concerns HACAT. Put plainly: qHTS assay to identify novel small-molecules to repurpose for Merkel cell carcinoma treatment (AID 1296009). Also: nearly all actives have a fitted effect of over 60% in size. Also: potency is read from the fitted curve at half-maximal effect. The settings on record: MCC and control cell lines, CellTiter-Glo viability, 72 h; at 44.8 µM (top of the series) unless noted. In short, it runs like this: (§2)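 72 hr, 37 degree celsius; NPC 8-pt / MIPE 11-pt dose response; compound pinned in DMSO; CellTiter-Glo, 10 min RT, luminescence; normalized to no-cell and DMSO controls.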

The next assay has as its system MCC-13. The assay is described as above. The settings on record: MCC and control cell lines, CellTiter-Glo viability, 72 h; series mostly up to 46 µM. In outline: as §2
For a further assay, the system named is MCC-26. The description is as above. As to conditions: MCC and control cell lines, CellTiter-Glo viability, 72 h; series mostly up to 46 µM. In outline: as §2
A further assay concerns MKL-1. The assay is described as above. The settings on record: MCC and control cell lines, CellTiter-Glo viability, 72 h; series mostly up to 46 µM. In short, it runs like this: as §2
In a further assay the test system is MKL-2. The description is as above. As to conditions: MCC and control cell lines, CellTiter-Glo viability, 72 h; series mostly up to 46 µM. In short, it runs like this: as §2
Another assay deals with UISO. Described as above. The settings on record: MCC and control cell lines, CellTiter-Glo viability, 72 h; series mostly up to 46 µM. In outline: as §2
A further assay deals with WaGa. The description is as above. The settings on record: MCC and control cell lines, CellTiter-Glo viability, 72 h; series mostly up to 46 µM. In outline: as §2
The test system of a further assay is C33A. Put plainly: Primary qHTS to identify gynecologic anti-cancer compounds using libraries of approved drugs and bioactive compounds (AID 1345084). Also: % is scaled to controls: 0 for no effect and ±100 for the full control effect; nearly all actives have a fitted effect of over 55% in size. The settings on record: Gynecologic cancer cell panel viability, ATPlite luminescence, 48 h; series mostly up to 57.5 µM. In outline:
(§3)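 Five-concentration response, 48 h; readout is ATP-driven luciferase luminescence.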

The next assay has as its system CAOV3. Described as above. The settings on record: Gynecologic cancer cell panel viability, ATPlite luminescence, 48 h; series mostly up to 57.5 µM. In outline:
as §3

A further assay relates to CASKI. The assay is described as above. The settings on record: Gynecologic cancer cell panel viability, ATPlite luminescence, 48 h; series mostly up to 57.5 µM. In short, it runs like this: as §3
Another assay has as its system Es-2. Described as above. As to conditions: Gynecologic cancer cell panel viability, ATPlite luminescence, 48 h; series mostly up to 57.5 µM. In outline: as §3
Another assay concerns HeLa. Described as above. The settings on record: Gynecologic cancer cell panel viability, ATPlite luminescence, 48 h; series mostly up to 57.5 µM. In outline:
as §3

In another assay the test system is CRL-7250. In words: Cytotoxic Profiling of Annotated Libraries Using Quantitative High-Throughput Screening (AID 1296008). Also: nearly all actives have a fitted effect of over 60% in size. As to max response: % is scaled to controls: 0 for no effect and ±100 for the full control effect. The settings on record: Five cell lines viability, CellTiter-Glo ATP luminescence, 48-72 h; max response: active compounds read low. In short, it runs like this: as §1
Another assay has as its system HEK293T. In words: qHTS assay to identify novel small-molecules to repurpose for Merkel cell carcinoma treatment (AID 1296009). Also: nearly all actives have a fitted effect of over 60% in size. Also: potency is read from the fitted curve at half-maximal effect. As to conditions: MCC and control cell lines, CellTiter-Glo viability, 72 h; at 44.8 µM (top of the series) unless noted. In short, it runs like this: as §2
Assay [4] concerns NIH3T3. Described as above. As to conditions: MCC and control cell lines, CellTiter-Glo viability, 72 h; at 44.8 µM (top of the series). In short, it runs like this: as §2

For the molecule `CC(C)(C)CC(C)(C)c1ccc(O)c(-n2nc3ccccc3n2)c1`, the Potency in the assay on W2 was 6.01 µM (active). Besides, the max response with HEK293 is -0.0454%; with KB-3-1, 2.75%; with NIH3T3 [2], 3.67%. The outcome with HaCat [1] and in the assay with HACAT [3] was inactive. Further, the Potency entry in the assay on MCC-13, with MCC-26, with MKL-1, with MKL-2, in the assay on UISO and in the assay with WaGa was “inactive” throughout. In addition, the Potency entry in the assay on C33A, in the assay with CAOV3, in the assay with CASKI, in the assay with Es-2 and in the assay with HeLa was “inactive” throughout.

Consider `c1ccc(-c2nc[nH]c2-c2ccccc2)cc1`, for which the Potency result in the assay on W2, with MCC-13, with MKL-1, in the assay with MKL-2, in the assay with UISO and with WaGa was “inactive” each time. Also, the Potency entry with CAOV3, in the assay with CASKI, in the assay on Es-2 and in the assay on HeLa was “inactive” each time. Moreover, the max response in the assay with CRL-7250 is -18.7%; in the assay with HaCat [1] it was -29.5%; in the assay on KB-3-1, 23.6%; in the assay on NIH3T3 [2], -7.14%.

Turning to `O=C1OC2(c3ccccc31)c1cc(Br)c(O)c(Br)c1Oc1c2cc(Br)c(O)c1Br`, the result in the assay on HEK293, in the assay with HaCat [1], in the assay with HACAT [3] and in the assay with HEK293T was inactive. For the same molecule, the values for the max response in the assay with KB-3-1 and with NIH3T3 [2] were -24.7% and -4.74%, respectively. For the same molecule, the Potency result with MCC-13, in the assay on MCC-26, in the assay with MKL-1, in the assay with MKL-2, in the assay on UISO and in the assay on WaGa was “inactive” throughout. Further, the Potency result with C33A, in the assay with CAOV3, in the assay with CASKI, with Es-2 and in the assay on HeLa was “inactive” in each case.

In the case of `CO[C@H]1C=CO[C@@]2(C)Oc3c(C)c(O)c4c(O)c(c(/C=N/N5CCN(C)CC5)c(O)c4c3C2=O)NC(=O)/C(C)=C\C=C[C@H](C)[C@H](O)[C@@H](C)[C@@H](O)[C@@H](C)[C@H](OC(C)=O)[C@@H]1C`, the max response with CRL-7250 was 1.9%; in the assay on HaCat [1] it was -21.6%; in the assay with KB-3-1 it was -19.7%; with NIH3T3 [2], -0.808%. The Potency result in the assay with MCC-13, in the assay on MCC-26, in the assay on C33A, in the assay on CAOV3, with CASKI and in the assay on Es-2 was “inactive” in each case. In addition, in the assay with HeLa, the Potency entry is “inactive”. Also, the Potency in the assay with MKL-1 was 21.1 µM (active).

Consider `C[N+]1(CC2COC(c3ccccc3)(C3CCCCC3)O2)CCCCC1` (configuration not stated), for which the Potency in the assay on W2 was 5.36 µM (active); in the assay on MKL-1, 10.6 µM (active); in the assay on MKL-2, 5.96 µM (active); in the assay on WaGa, 18.8 µM (active). The max response in the assay on CRL-7250 is -1.29%; with HaCat [1], 3.15%; in the assay on KB-3-1, -6.02%; with NIH3T3 [2] it was -8.34%. Moreover, the Potency result in the assay on MCC-13, in the assay with MCC-26, in the assay on C33A, with CASKI, in the assay on Es-2 and in the assay with HeLa was “inactive” each time.

Consider `NC(=O)C1(N2CCCCC2)CCN(CCCC(=O)c2ccc(F)cc2)CC1`, for which the max response is -19.7% in the assay on HEK293, 5.68% in the assay with KB-3-1 and -2.39% in the assay with NIH3T3 [2]. Further, the call in the assay with HaCat [1] and with HACAT [3] was inactive. For the same molecule, the Potency entry in the assay with MCC-13, with MCC-26, with MKL-1, in the assay on MKL-2, in the assay with UISO and in the assay on WaGa was “inactive” throughout. In addition, the Potency entry in the assay with C33A, with CASKI, with Es-2 and in the assay on HeLa was “inactive” throughout.

With `CC(=O)Nc1ccc(OC(=O)c2ccccc2OC(C)=O)cc1`, the Potency result with W2, with MCC-13, with MKL-1, in the assay on MKL-2, with UISO and with WaGa was “inactive” throughout. The Potency result with C33A, in the assay on CAOV3, in the assay on CASKI, with Es-2 and in the assay on HeLa was “inactive” throughout. For the same molecule, the result in the assay with HEK293, in the assay with HaCat [1], in the assay with NIH3T3 [2], in the assay on HACAT [3], with HEK293T and in the assay on NIH3T3 [4] was inactive. For the same molecule, the max response in the assay with KB-3-1 is -4.86%.
